{
  "source": "PubChem BioAssay (EPA / NIEHS)",
  "note": "“And” between values parts separate entries of the source, which are not always exact repeats. Equal entries are not always repeated. The source made the active and inactive calls. Rule for the calls: active = hit-call score of the fitted dose curve at least 0.9, where 1 is the maximum; inactive = score below 0.9.",
  "data": [
    {"read-out": "Macrophage Inflammatory Protein-1 Alpha (MIP1a), CCL3 (gene 6348)", "experiment": "BSK_IMphg_MIP1a: BioMAP Diversity Plus: IMphg Assay for Macrophage Inflammatory Protein-1 Alpha (MIP1a) Biomarker Activity (AID 2284255)", "conditions": "primary human endothelial cells with macrophages", "description": "BSK_IMphg is a cell-based, multiplexed-readout assay that uses venular endothelial cells and macrophages, a human vascular primary cell, with measurements taken at 24 hours after chemical dosing in a microplate: 96-well plate.BSK_IMphg_MIP1a is an assay component measured in the BSK_IMphg assay. It measures MIP-1a antibody related to regulation of gene expression using ELISA technology.Data from the assay component BSK_IMphg_MIP1a was analyzed at the endpoint, BSK_IMphg_MIP1a, in the positive analysis fitting direction relative to DMSO as the negative control and baseline of activity. Using a type of binding reporter, gain or loss-of-signal activity can be used to understand protein changes. To generalize the intended target to other relatable targets, this assay endpoint is annotated to the 'cytokine' intended target family, where the subfamily is 'inflammatory factor'.\nThe levels of cell surface (or secreted, indicated by the prefix \"s\") biomarker endpoints were measured by ELISA. Overt cytotoxicity to cells in confluent adherent cultures (all systems other than the BT system) was assessed by measuring total protein levels using sulforhodamine B (SRB) staining in parallel cultures at the time of biomarker measurements, indicated as SRB endpoints. For proliferation assays for adherent cell types, individual cell types are cultured at sub-confluence and relative cell numbers quantified by SRB staining at time points optimized for each system (48 h: 3C and CASM3C systems; 72 h: BT and HDF3CGF systems; 96 h: SAg system). SRB was performed by staining cells with 0.1% SRB after fixation with 10% TCA and reading wells at 560 nm.Viability and proliferation of PBMC (T cells) was quantified by Alamar Blue reduction for the SAg and BT systems. For PBMC viability (referred to as PBMC Cytotoxicity within the assay endpoint names), cells were plated (75,000/well in a 96-well plate) and then chemical samples added for 1 h before addition of activators, SEB and TSST-1 (20 ng/mL final concentration each). Cells were incubated for 90 h. Then, Alamar Blue (20 uL/well) (Invitrogen, Cat DAL1100) was added for 6 h, and the plates were read with a fluorescence microplate reader at 546/580 nm (excitation/emission). For PBMC proliferation, cells were plated and activated as above but incubated for only 16 h prior to addition of Alamar Blue. Plates were read after 6 h.", "values": [
      {"smiles": "NCC(F)(F)C(F)(F)C(F)(F)C(F)(F)F", "outcome": "inactive"},
      {"smiles": "FC(F)C(F)(F)COCC1CO1", "note": "(stereo not given)", "outcome": "inactive"},
      {"smiles": "O=C(Cl)C(F)(F)C(F)(F)C(F)(F)C(=O)Cl", "outcome": "inactive"},
      {"smiles": "OCCC(F)(F)C(F)(F)C(F)(F)C(F)(F)F", "outcome": "inactive"},
      {"smiles": "FC(F)(F)C(F)(F)C(F)(F)C(F)(F)C(F)(F)C(F)(F)I", "outcome": "inactive"},
      {"smiles": "O=S(=O)(O)CCC(F)(F)C(F)(F)C(F)(F)C(F)(F)C(F)(F)C(F)(F)F", "outcome": "inactive"},
      {"smiles": "OC(O)(C(F)C(O)(O)C(F)(F)F)C(F)(F)F", "AC50": "5.44 µM (active) and 7.95 µM (active)"},
      {"smiles": "FC(F)(F)COC(OCC(F)(F)F)OCC(F)(F)F", "outcome": "inactive"},
      {"smiles": "C[Si](C)(C)C(F)(F)C(F)(F)C(F)(F)F", "outcome": "inactive"},
      {"smiles": "FC(F)=C(F)C(F)(F)C(F)(F)C(F)(F)C(F)(F)C(F)(F)C(F)(F)F", "outcome": "inactive"}
    ]}
  ]
}
